FBW7 activator: activators of human E3 ligase FBW7 | normalized activity (activation), % at 26.1 µM | Q969H0 | 650,000 compounds, 0.13% hits | AlphaScreen FBW7–phospho-cyclin E peptide binding, activator screen | AID 1259310; in the data active = normalized activity above about 1.9%;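 note: purified mutant Fbw7 with reduced substrate affinity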
TEAD-YAP inh: TEAD-YAP interaction inhibition; inhibition, % at 9.12 µM; HEK-TIYL cells, TEAD-Gal4/YAP UAS-luciferase luminescence; 640,000 compounds, 1.4% hits; AID 1259422; in the data active = inhibition above about 32%;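 note: 0% = median of test compound wells and 100% = reference inhibitor wells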
GPR151 activ: human GPR151 activation | Q8TDV0 | PathHunter beta-arrestin GPR151 cells, luminescence | activation, % at 11.2 µM | 650,000 compounds, 1% hits | AID 1508602; in the data active = activation above about 4.9%;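 note: 0% = median of compound wells and 100% = cells with positive control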
MITF inh: blocks human microphthalmia-associated transcription factor. inhibition, % at 2.6 µM. 650,000 compounds, 0.91% hits. AlphaScreen MITF homodimerization, bead proximity signal. AID 1259374; in the data active = inhibition above about 50%;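 note: 0% = vehicle wells with protein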
Target sequence (O75030 whole entry, looked up): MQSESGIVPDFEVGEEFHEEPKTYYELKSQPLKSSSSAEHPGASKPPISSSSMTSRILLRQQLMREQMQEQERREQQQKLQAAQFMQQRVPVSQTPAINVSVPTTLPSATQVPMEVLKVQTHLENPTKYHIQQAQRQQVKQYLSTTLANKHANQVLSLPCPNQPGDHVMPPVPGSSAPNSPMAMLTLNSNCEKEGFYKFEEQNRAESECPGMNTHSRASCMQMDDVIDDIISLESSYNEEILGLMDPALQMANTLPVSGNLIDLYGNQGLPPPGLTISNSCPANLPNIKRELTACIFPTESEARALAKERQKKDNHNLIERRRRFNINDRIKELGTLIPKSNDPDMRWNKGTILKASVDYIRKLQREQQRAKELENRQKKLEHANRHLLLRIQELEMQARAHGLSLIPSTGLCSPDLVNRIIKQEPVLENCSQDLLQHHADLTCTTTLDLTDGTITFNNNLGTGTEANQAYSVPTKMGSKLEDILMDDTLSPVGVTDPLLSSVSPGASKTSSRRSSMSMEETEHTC
The depositor's hits bear a star; ! = a repeat was not active. An excerpt weighted towards active compounds, which were near 3.5% of everything screened.

SMILES	FBW7 activator	TEAD-YAP inh	GPR151 activ	MITF inh
Nc1cccc(-c2nc(Nc3ccccc3)c3ncn(-c4ccsc4)c3n2)c1	0	49*	0	1
Cc1nc2sc(C(c3ccccc3Cl)N3CCCC3)c(O)n2n1 (stereo not given)	0	-3	1	-8
COc1cccc(NC(=O)/C(C#N)=C/c2ccccc2)c1	0	7	2	1
O=c1c2c3c(sc2ncn1CCO)CC(NCCCc1ccccc1)CC3 (stereo not given)	0	-12	0	-5
CC1=Nc2cc(C(=O)NCCN(C)C)ccc2Sc2ccc(Cl)cc21	0	56*	0	-6
O=C(c1ccc(N2CCCCCC2)c([N+](=O)[O-])c1)N1CCOCC1	0	-2	-1	7
CSCCC(NCCC(O)c1ccccc1)C(=O)O (stereo not given)	0	8	0	2
COc1ccc2nc(N3CCCCC3)sc2c1	2	61*	-4	13
C=CCN1C(=O)NC(=O)/C(=C/c2cn(Cc3ccccc3F)c3ccccc23)C1=O	0	8	-1	-1
CCC1=Nc2cc(C(=O)NCCCOC)ccc2Sc2ccccc21	0	57*	1	2
CC(=O)Oc1ccc(C(=O)O/N=C(\N)c2cccnc2)cc1	0	35*	-8	3
Cc1cnc(CNc2cc(-c3ccccc3F)nc(-c3ccccn3)n2)nc1	-1	33*	2	24
COc1ccc2[nH]c3c(c2c1)CCNC3=O	0	46*	1	-3
Cc1occc1C(=O)NNC(=O)C(C)(C)C	1	7	-1	15
CC(C)c1ccc(-c2csc(NC(=O)c3ccc(Br)cc3)n2)cc1	0	-11	-1	11
O=C(CCl)Nc1ccc(Cl)c(C(F)(F)F)c1	0	39*	2	-1
CN1CCN(c2ccc([N+](=O)[O-])cc2C(=O)c2ccc(Cl)cc2)CC1	0	41*	2	-8
Cc1cccc(Cn2ccn(-c3cccc(Cl)c3)c(=O)c2=O)c1	0	51*	0	-13
CNS(=O)(=O)c1ccccc1Nc1cc(Nc2ccc3c(c2)CCC(=O)N3)ncc1C(F)(F)F	0	93*	0	-5
O=C(Nc1cccc(OC(=O)c2cc(S(=O)(=O)N3CCCCCC3)ccc2Cl)c1)c1ccccc1	0	-3	0	-5
CC1(C)SC(=S)N(c2ccccc2)C1n1oc(=O)n(-c2ccc(Cl)cc2)c1=O (stereo not given)	0	-3	0	2
O=C(Nc1ccc(F)c(Cl)c1)c1cc(-c2cccc(O)c2)on1	0	-16	0	-12
c1ccc2c(c1)n(CCN1CCCCC1)c1ncnn21	0	-5	0	12
Cc1ccnc(NC(c2ccc(N(C)C)cc2)c2ccc3cccnc3c2O)c1 (stereo not given)	0	-56	2	60*
c1ccc(CSc2nn3cnnc3s2)cc1	0	58*	0	-8
SMILES	FBW7 activator	TEAD-YAP inh	GPR151 activ	MITF inh
C/C(CC(=O)Nc1ccc(I)cc1)=N\NC(=O)c1cccc(O)c1	0	12	0	-2
Cc1cccc(-n2ncc3c(Nc4ccccc4)ncnc32)c1	0	-43	5	10
CCOc1ccc(CN2CCNC(=O)C2CC(=O)N2CCN(C3CCCC3)C(=O)C2)cc1 (stereo not given)	0	13	2	8
NC(=O)c1ccc(Nc2nccc(-c3ccccc3)n2)cc1	1	23	-4	-12
O=C(Nc1nc(CCC(=O)N2CCCCCC2)cs1)NC1CCCCC1	0	41*	2	-2
CCCC(=O)NC(c1ccccc1)c1ccc2cccnc2c1O (stereo not given)	-2	85*	-1	50
Cn1c(=O)[nH]c(=O)c2c1nc(CN1CCN(c3cccc(Cl)c3)CC1)n2Cc1cccc(Cl)c1	0	-8	-1	-4
O=C(COc1ccccc1F)Nc1cc(-c2ccccc2)nn1CCO	0	-10	0	-3
CNC(=S)N1CCC(NC(=O)C(Cc2ccc(OC)cc2)NC(C)=O)CC1 (stereo not given)	2.4*	-15	3	5
CC(=O)c1cccc(-c2nc(NCc3ccccc3)c3ncn(C(C)C)c3n2)c1	0	10	0	-4
N#Cc1ccccc1NC(=O)CN1c2cccc3cccc(c23)S1(=O)=O	0	7	-1	15
Cc1cc(N2CCN(c3ncccn3)CC2)nc2ccc(NC(=O)c3cccs3)cc12	0	13	0	7
Cc1sc2nc(-c3cccnc3)nc(NCc3cccnc3)c2c1C	0	68*	-2	73*
COc1cccc(C2=Nn3c(nnc3-c3cccc(C)c3)SC2)c1	0	48*	0	9
COc1cc(NC(=O)c2cccnc2)c2ncccc2c1	0	79*	0	1
Cc1cc(C)c(NS(=O)(=O)c2ccc3[nH]c(=O)oc3c2)c(C)c1	6.3*	5	-1	14
Cc1ccc(Nc2nnc(Sc3nnnn3-c3ccccc3)s2)cc1	1	53*	-1	7
Cc1ccc(-c2nnc(Nc3ccccc3)o2)cc1	0	44*	-10	5
N[C@@H](Cc1ccc(O)c(O)c1)C(=O)O	0	2	-2	79*!
COc1cc(CN2CCN(Cc3cccc(C)c3)CC2)cc(OC)c1	0	-10	1	42
Clc1ccc(CCNc2ncnc3c2c(-c2ccccc2)cn3-c2cccc(Cl)c2)cc1	0	-4	1	-3
CC(=O)N(C1=C(N2CCOCC2)C(=O)c2ccccc2C1=O)c1ccc(Cl)c(Cl)c1	0	40*	-3	117*
CC(=O)c1cn(CC(=O)NCCOc2ccc(Cl)cc2)c2ccccc12	0	40*	0	-13
CCCc1[nH]nc2c1C(c1c(OC)cc(OC)cc1OC)C(C#N)=C(N)O2 (stereo not given)	0	3	1	12
CCCNc1cc(C)nc(Nc2cccnc2)n1	0	-1	-1	1
SMILES	FBW7 activator	TEAD-YAP inh	GPR151 activ	MITF inh
CCCCCn1c(=S)[nH]c2cc(C(=O)NCc3ccccc3)ccc2c1=O	0	0	0	6
CCOC(=O)C1CCCc2c1[nH]c1ccc(Cl)cc21 (stereo not given)	1	39*	2	12
CC1CCN(S(=O)(=O)c2cc(C(=O)Nc3cccc(C(F)(F)F)c3)ccc2F)CC1	0	-12	0	-5
O=C(N/N=C/c1c(O)ccc2ccccc12)c1ccc(F)cc1	0	76*	-1	14
CCOC(=O)C1=C(C)NC(SCC(=O)C23CC4CC(CC(C4)C2)C3)=C(C#N)C1c1cccs1 (stereo not given)	0	7	2	2
CC(C)COC(=O)c1ccc(NC(=O)COc2ccc(Br)cc2)cc1	0	35*	1	0
CSc1ccc2nc(N3CCN(C(=O)c4c(C)cnn4C)CC3)sc2c1	0	44*	0	-22
OCCCCNCc1c(F)cccc1Cl	0	4	-1	-9
c1ccc(Nc2nc(Nc3nccc4ccccc34)nc3c2ncn3-c2ccsc2)cc1	0	-10	-1	3
COc1cc(Br)c(/C=C(\C#N)c2nc3ccccc3[nH]2)cc1OC	1	-21	1	-7
COc1ccc(CCNc2nc(Nc3ccc(C(F)(F)F)cc3)nc3nc[nH]c23)cc1	0	9	-1	5

Compound activity from PubChem.
